Test results taken from the GenesisPotency data set.
About 45 (0.07%) of roughly 65,000 compounds were called active. Calls follow the shape of the full dose curve. Only a selection was taken, and actives are over-represented in it overall.

Tested on: T1, 
T1 sequence (whole entry): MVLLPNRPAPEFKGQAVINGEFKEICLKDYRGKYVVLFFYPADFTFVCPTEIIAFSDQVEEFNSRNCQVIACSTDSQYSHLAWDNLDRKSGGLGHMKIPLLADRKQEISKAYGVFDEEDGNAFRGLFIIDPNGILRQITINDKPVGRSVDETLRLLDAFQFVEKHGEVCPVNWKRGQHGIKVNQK
Assay: Schistosoma Mansoni Peroxiredoxins (Prx2)

Q: Which outcome does the source give for `COC(=O)Cc1c(C)c2ccc(OC(=O)c3ccco3)cc2oc1=O` here?
A: active

Q: For `CCc1nc(OCCN(CC)CC)c2oc3ccccc3c2n1.Cl`, which outcome is on record?
A: inactive

Q: With `CCC(=O)Oc1ccc2c(C)c(Cl)c(=O)oc2c1` as the molecule, how does the outcome read?
A: active

Q: With `CC(=O)Oc1cc(OC(C)=O)c2c(C)cc(=O)oc2c1` as the molecule, how does the outcome read?
A: active

Q: With `CN(C)c1oc(-c2ccccc2Cl)nc1C#N` as the molecule, how does the outcome read?
A: active

Q: Which outcome does the source give for `Cc1cc(C)c2cc(CN(CC3CCCO3)S(=O)(=O)c3ccc4c(c3)OCCO4)c(=O)[nH]c2c1` (stereo not given) here?
A: active

Q: Which outcome does the source give for `c1ccc(Cc2nn3c(C4COc5ccccc5O4)nnc3s2)cc1` (stereo not given) here?
A: inactive

Q: Which outcome does the source give for `O=C(/N=C1\NC(=O)C(F)(C(F)(F)F)S1)NC1CCCCC1` (stereo not given) here?
A: active

Q: Which outcome does the source give for `O=C1c2ccccc2C(=O)N1CCCCn1c(=O)oc2ccccc21` here?
A: inactive

Q: With `COc1ccc(S(=O)(=O)N(Cc2cc3ccc(OC)cc3[nH]c2=O)CC2COCCO2)cc1` (stereo not given) as the molecule, how does the outcome read?
A: active
